# Assay results reported in PubChem BioAssay (EPA / NIEHS).
# “And” between values parts separate entries of the source, which are not always exact repeats. Equal values may be shown once. Records with an inconclusive call do not appear. The source made the active and inactive calls. The calls were made as follows: active = hit-call score of the fitted dose curve at least 0.9, where 1 is the maximum; inconclusive = response in the unintended direction; inactive = score below 0.9.
# Assay: ATG_XTT_Cytotoxicity: Cytotoxicity Assessment in the Attagene TRANS-FACTORIAL HepG2 Assay (AID 2283584);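 as to AC50: XTT signal for cell number as viability in transfected HepG2 cells; cells exposed to compound for 24 h before reading; active means loss of viability signal versus DMSO baseline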
# Outline: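 Transfect HepG2 with GAL4-UAS reporter units, dose compound, incubate 24 h, then measure viable cell number by XTT. Fit concentration response against DMSO baseline.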
Compound,outcome,AC50
Cc1ccc(CCl)cc1,inactive,
N#Cc1ccccc1Cl,inactive,
CCCSP(=S)(OCC)Oc1ccc(SC)cc1 (stereo not given),inactive,
CC[N+](CC)(CC)CC,inactive,
CCCCCCCCCCCCOS(=O)(=O)O,inactive,
CC(=O)CN(CC(C)=O)N=O,inactive,
N#CS,inactive,
CCCCC(CC)COC(=O)Cl (stereo not given),inactive,
C=CC(=O)OCC(COC(=O)C=C)(COC(=O)C=C)COC(=O)C=C,,73.8 µM (active)
CCOC(=O)c1ccccc1S(=O)(=O)NC(=O)Nc1nc(Cl)cc(OC)n1,inactive,
ClCc1ccccc1CCl,inactive,
O=[N+]([O-])c1ccc(Cl)c([N+](=O)[O-])c1,,20.2 µM (active)
C=C(C)[C@@H]1CC=C(C=O)CC1,inactive,
O=c1nc(O)n(Cl)c(=O)n1Cl,inactive,
CC(C)CP(=S)(S)CC(C)C,inactive,
CN(C1CCCCC1)C1CCCCC1,inactive,
Cc1ccc(OP(=O)(Oc2ccc(C)cc2C)Oc2ccc(C)cc2C)c(C)c1,inactive,
C1CCC(C2CCCCC2)CC1,inactive,

Compound,outcome,AC50
Cc1cc(Cl)ccc1N,inactive,
[Cl][Sn]([c]1ccccc1)([c]1ccccc1)[c]1ccccc1,,1.73 µM (active) and 986 nM (active)
Cl[C@H]1OCCO[C@@H]1Cl,inactive,
Cc1cccc(OP(=O)(Oc2cccc(C)c2)Oc2cccc(C)c2)c1,inactive,
Nc1cccnc1,inactive,
CC(c1ccccc1)(c1ccc(O)cc1)c1ccc(O)cc1,,40.4 µM (active)
Cc1cc(Cl)ccc1OCCCC(=O)O,inactive,
OC(Cc1ccccc1Cl)(Cn1[nH]cnc1=S)C1(Cl)CC1 (stereo not given),inactive,
COCCl,inactive,
O=C(O)COc1cc(Cl)c(Cl)cc1Cl,inactive,
C[N+](C)(C)Cc1ccccc1,inactive,
CCNc1nc(NCC)nc(SC)n1,inactive,
c1cc[c]([Sb]([c]2ccccc2)[c]2ccccc2)cc1,inactive,
Clc1cnc(Oc2ccc(Oc3ncc(Cl)cc3Cl)cc2)c(Cl)c1,inactive,
Cc1ccc2nc3sc(=O)sc3nc2c1,inactive,
C[C@H]1C(=O)O[C@@H]2CCN3CC=C(COC(=O)[C@](C)(O)[C@]1(C)O)[C@H]23,inactive,
C1CN2CCN1CC2,inactive,

# Assay: TOX21_p53_BLA_p2_viability: Viability Assessment in the Tox21 HCT-116 p53 Agonism Beta-lactamase Assay, Phase 2 (AID 2283591);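 also: compound exposure lasted 16 h at 37 °C; actives lower the ATP signal meaning cytotoxicity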
# Outline: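 HCT116 p53-bla cells, 4000/well, dosed after 5 h plating (217-fold dilution of DMSO stocks) and incubated 16 h at 37C. Viability taken as cellular ATP by CellTiter-Glo luminescence after 30 min RT; signal loss marks cytotoxicity.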
Compound,outcome,AC50
N#CS,inactive,
C=CC(=O)OCC(COC(=O)C=C)(COC(=O)C=C)COC(=O)C=C,,16.6 µM (active)
O=[N+]([O-])c1ccc(Cl)c([N+](=O)[O-])c1,,45.5 µM (active) and 39.7 µM (active)
Cc1cc(Cl)ccc1OCCCC(=O)O,inactive,
Clc1cnc(Oc2ccc(Oc3ncc(Cl)cc3Cl)cc2)c(Cl)c1,inactive,
